Source: PubChem BioAssay
Only some compounds are listed: those with a hit (about 10% of all), similar ones and a draw of the others.
Six1-Eya2 blk: blocks human Six1 binding to Eya2; Q15475+O00167; AlphaScreen GST-Six1/His-Eya2 binding, biochemical; active compounds read low; activity change, % (no concentration beside the values); hit rate 0.56% among 360,000; in the data active means activity change below about -65%; inconclusive means mostly about -30% to -63%
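Homogeneous AlphaScreen proximity assay pairing GST-Six1 with His-tagged Eya2 (added as 5X mix: 250 nM and 500 nM) in 50 mM Tris pH 8.0, 300 mM NaCl, 1 mM TCEP. Glutathione donor and nickel acceptor beads; 1 h, 37 °C, dark.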
CtBP-E1A inh: CtBP/E1A binding inhibition. AlphaScreen GST-E1A/His-CtBP binding, 1536-well; active compounds read low. activity change, % (concentration not given with the values). hit rate 0.49% among 340,000; in the data active means activity change below about -65%; inconclusive means mostly about -30% to -63%
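Protein mix (5X: 125 nM each GST-E1A, His-CtBP) was incubated with pinned compound 2 h at 37 deg C in dark, in 50 mM Tris pH 8.0 buffer with 300 mM NaCl. Glutathione donor and nickel acceptor beads followed; AlphaScreen signal read after 1 h.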
BAZ2B block: BAZ2B (human) inhibition. Q9UIF8. AlphaScreen BAZ2B-H3K14Ac peptide displacement. Potency, µM (titrated, usually from 114 µM), usual class: inhibitors. hit rate 4.4% among 360,000. AID 504333; further: nearly all actives have a fitted effect of over 60% in size
Target sequence (Q9UIF8 whole entry, looked up): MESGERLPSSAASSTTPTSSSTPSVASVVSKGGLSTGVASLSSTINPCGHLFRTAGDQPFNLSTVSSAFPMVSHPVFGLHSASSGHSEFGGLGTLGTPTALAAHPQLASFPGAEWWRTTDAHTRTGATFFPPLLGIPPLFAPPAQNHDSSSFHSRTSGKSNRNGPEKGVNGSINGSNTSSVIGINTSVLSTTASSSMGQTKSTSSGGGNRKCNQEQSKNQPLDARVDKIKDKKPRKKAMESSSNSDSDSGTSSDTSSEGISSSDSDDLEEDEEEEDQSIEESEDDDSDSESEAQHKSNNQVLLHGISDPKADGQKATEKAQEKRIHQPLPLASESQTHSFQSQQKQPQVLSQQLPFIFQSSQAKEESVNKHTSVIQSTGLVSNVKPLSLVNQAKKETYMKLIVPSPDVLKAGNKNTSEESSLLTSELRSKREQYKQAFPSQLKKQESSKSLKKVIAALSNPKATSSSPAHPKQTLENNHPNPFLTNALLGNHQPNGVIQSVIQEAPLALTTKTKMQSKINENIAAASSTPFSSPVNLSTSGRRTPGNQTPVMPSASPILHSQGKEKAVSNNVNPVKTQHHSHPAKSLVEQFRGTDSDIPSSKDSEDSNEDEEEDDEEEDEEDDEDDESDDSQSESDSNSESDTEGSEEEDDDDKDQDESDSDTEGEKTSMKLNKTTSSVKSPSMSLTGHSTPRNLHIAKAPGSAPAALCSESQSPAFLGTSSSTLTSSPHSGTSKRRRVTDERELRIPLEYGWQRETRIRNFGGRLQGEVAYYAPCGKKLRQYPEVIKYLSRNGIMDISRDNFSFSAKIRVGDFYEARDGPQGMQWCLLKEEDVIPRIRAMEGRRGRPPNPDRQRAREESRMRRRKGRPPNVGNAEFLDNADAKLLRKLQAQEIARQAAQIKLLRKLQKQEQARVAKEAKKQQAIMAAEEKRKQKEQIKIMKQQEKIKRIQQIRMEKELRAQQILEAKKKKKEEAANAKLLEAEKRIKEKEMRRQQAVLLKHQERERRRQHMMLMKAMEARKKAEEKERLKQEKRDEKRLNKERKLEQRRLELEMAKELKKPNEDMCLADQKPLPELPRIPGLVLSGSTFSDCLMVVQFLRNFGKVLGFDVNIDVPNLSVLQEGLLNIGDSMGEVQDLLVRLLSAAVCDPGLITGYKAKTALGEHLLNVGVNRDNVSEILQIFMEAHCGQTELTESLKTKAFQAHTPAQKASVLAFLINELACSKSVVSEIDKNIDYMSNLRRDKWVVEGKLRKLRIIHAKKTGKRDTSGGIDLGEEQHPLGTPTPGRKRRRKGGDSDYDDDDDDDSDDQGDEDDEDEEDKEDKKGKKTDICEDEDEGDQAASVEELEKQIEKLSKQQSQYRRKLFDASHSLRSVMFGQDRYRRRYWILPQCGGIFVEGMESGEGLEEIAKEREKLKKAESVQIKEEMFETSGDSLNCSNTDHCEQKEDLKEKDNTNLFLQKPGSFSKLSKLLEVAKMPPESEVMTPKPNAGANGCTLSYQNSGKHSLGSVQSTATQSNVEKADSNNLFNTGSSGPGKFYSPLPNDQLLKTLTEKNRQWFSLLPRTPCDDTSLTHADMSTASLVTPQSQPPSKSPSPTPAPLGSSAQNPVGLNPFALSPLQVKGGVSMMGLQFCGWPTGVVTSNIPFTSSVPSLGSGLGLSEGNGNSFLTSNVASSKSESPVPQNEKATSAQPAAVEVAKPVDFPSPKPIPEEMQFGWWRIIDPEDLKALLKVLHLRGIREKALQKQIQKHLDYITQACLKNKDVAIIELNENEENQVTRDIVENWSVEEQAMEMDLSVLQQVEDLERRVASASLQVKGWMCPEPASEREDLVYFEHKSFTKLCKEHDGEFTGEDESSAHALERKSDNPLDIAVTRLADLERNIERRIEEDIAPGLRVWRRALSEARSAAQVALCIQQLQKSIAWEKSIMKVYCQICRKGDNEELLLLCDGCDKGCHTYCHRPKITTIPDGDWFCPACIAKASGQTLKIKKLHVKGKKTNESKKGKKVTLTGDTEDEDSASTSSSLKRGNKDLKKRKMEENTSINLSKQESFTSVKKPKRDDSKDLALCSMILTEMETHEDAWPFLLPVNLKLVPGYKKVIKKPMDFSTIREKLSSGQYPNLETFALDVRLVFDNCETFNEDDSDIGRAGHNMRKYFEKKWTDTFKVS
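AlphaScreen displacement: compounds (up to 110uM) incubated 30 min at room temperature with a preformed 50 nM BAZ2B/50 nM biotinylated H3K14Ac peptide complex in PBS pH 7.4 with Tween-20. Donor and acceptor beads at 10 ug/mL final added, 20 min light-protected before reading.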
G9a block: G9a (human) methyltransferase inhibition | Q96KQ7 | G9a H3K9 monomethylation, AlphaScreen, 2 h | Potency, µM (series often up to 102 µM), actives largely listed as inhibitors | hit rate 8.8% among 350,000 | AID 504332; further: nearly all actives have a fitted effect of over 75% in size
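Methyltransferase reactions run at room temperature for 2 h (20 nM enzyme, 500 nM biotin-H3K9 peptide, 20 uM SAM) after a 15 min compound preincubation; product detected by AlphaScreen beads and anti-H3K9me1 antibody.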
HP1b chromo inh: HP1-beta chromodomain-methylated histone interaction inhibition. P83916. AlphaScreen HP1-beta / biotin-H3K9me3 peptide binding. Potency, µM (series often up to 114 µM), hits mostly inhibitors. hit rate 0.56% among 390,000. AID 540317; further: nearly all actives have a fitted effect of over 70% in size
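Compound inhibition of the preformed complex between 50 nM HP1-beta and 50 nM biotinylated H3K9me3 peptide was read by AlphaScreen. Buffer was PBS pH 7.4 with 0.01% Tween-20. Incubations ran 30 min at room temperature, with 10 ug/mL donor/acceptor beads.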
JMJD2A Tudor: blocks the human JMJD2A Tudor domain; hit rate 4.4% among 390,000; Potency, µM (highest dose often 114 µM), actives largely listed as inhibitors; AlphaScreen JMJD2A-Tudor / H3K4me3 peptide binding; O75164; further: nearly all actives have a fitted effect of over 50% in size
Of the large screens only hits and unclear results are named; the others gave an inactive call; ! = not active in a repeat. Unless noted, the call rests on the fitted dose curve; in most records, active means well fitted inhibition curve with a large enough effect; inconclusive means small, poorly fitted or top-dose-only effect; inactive means no such curve, though single readings can be large or run the other way.

C#CCOCCOCCOCCNc1nc(N2CCN(C(=O)Cn3cc(CCCN=C(N)N)nn3)CC2)nc(N2CCN(C(=O)[C@H](C)n3cc(CCCN=C(N)N)nn3)CC2)n1	BAZ2B block inconclusive, G9a block 56µM (no result: CtBP-E1A inh)
O=C(N/N=C/c1cc(O)ccc1Br)c1cccnc1	Six1-Eya2 blk -91, CtBP-E1A inh -93, BAZ2B block 7.1µM, JMJD2A Tudor 45µM (no result: G9a block)
CC1CCN(C(=O)c2ccc(SCc3ccccc3F)c([N+](=O)[O-])c2)CC1	Six1-Eya2 blk inconclusive, G9a block 28µM, HP1b chromo inh inconclusive, JMJD2A Tudor inconclusive
COc1ccccc1N1CCN(C(=O)NC23CC4CC(CC(C4)C2)C3)CC1	G9a block 79µM (no result: CtBP-E1A inh)
Cc1ccc(-n2c(-c3ccc(Cl)cc3)n[nH]c2=S)c(C)c1	G9a block 5.6µM, JMJD2A Tudor inconclusive
CC(C)OCCOc1ccc2oc(-c3ccco3)cc(=O)c2c1	BAZ2B block 56.2µM, HP1b chromo inh inconclusive, JMJD2A Tudor inconclusive
Cc1ccc(CN(Cc2ccco2)C(=O)c2ccc(Cl)cc2Cl)cc1	none (no result: Six1-Eya2 blk, CtBP-E1A inh)
Cc1nn(CC(=O)NCCc2ccccc2Cl)c(=O)c2nn(-c3ccccc3)c(C)c12	none (no result: Six1-Eya2 blk, CtBP-E1A inh)
CCn1c(SCC(=O)N(C)C2CCS(=O)(=O)C2)nnc1-c1ccccc1 (centres undefined)	G9a block inconclusive
Cc1ccccc1CSc1nc(-c2cccc(F)c2)nc2c1Cc1c(CO)cnc(C)c1O2	none (no result: Six1-Eya2 blk, CtBP-E1A inh)
CCOC(=O)C(=NC(C)C)NNc1cc(Cl)ccc1Cl	BAZ2B block inconclusive, G9a block 8.9µM, JMJD2A Tudor inconclusive
Cc1ccsc1C1CC(=O)Nc2ccccc2S1 (centres undefined)	none
COc1ccc(N2CC(NC(=O)/C=C\c3ccc(OC)c(OC)c3)CC2=O)cc1 (centres undefined)	none (no result: Six1-Eya2 blk, CtBP-E1A inh)
Cc1n[nH]c(=O)c2c(NC(=O)CSc3ncccn3)oc(C)c12	G9a block 50.1µM
CCOC(=O)C1CCCN(C(=O)c2[nH]c3ccccc3c2Sc2ccc(Cl)cc2)C1 (centres undefined)	BAZ2B block inconclusive, G9a block 8.91µM (no result: Six1-Eya2 blk, CtBP-E1A inh)
CNC(=S)Nc1ccc(OC(F)(F)F)cc1	BAZ2B block inconclusive
COc1ccc2[nH]cc(C(=O)CNc3nc(C)cs3)c2c1	BAZ2B block 50µM, G9a block inconclusive
Cc1nc2sc(C(c3ccco3)N3CCN(c4ccccc4F)CC3)c(O)n2n1 (centres undefined)	G9a block 44.7µM
COc1ccc(CCNC(=O)CNCC2CCCO2)cc1OC (centres undefined)	BAZ2B block inconclusive, G9a block 8.9µM, HP1b chromo inh inconclusive, JMJD2A Tudor 3.5µM
Cc1cc2c(s1)c1cnn(Cc3ccc(S(C)(=O)=O)cc3)c(=O)c1n2C	none (no result: Six1-Eya2 blk, CtBP-E1A inh, BAZ2B block, G9a block, HP1b chromo inh)
COCCCNCCC(CCC(C)C)c1ccc2c(c1)OCO2 (centres undefined)	BAZ2B block inconclusive, G9a block inconclusive, HP1b chromo inh inconclusive, JMJD2A Tudor 20µM
OCCN1CCN(C(c2ccc(Cl)cc2Cl)c2sc3nc(-c4ccco4)nn3c2O)CC1 (centres undefined)	G9a block inconclusive (no result: Six1-Eya2 blk, CtBP-E1A inh)
NNS(=O)(=O)c1ccc2c(c1)Cc1cc(S(=O)(=O)NN)ccc1-2	CtBP-E1A inh inconclusive, G9a block 7.94µM
Cc1cc(C)cc(N2C(=O)CSC23C(=O)N(CC(=O)Nc2ccc(F)cc2F)c2ccccc23)c1 (centres undefined)	none (no result: Six1-Eya2 blk, CtBP-E1A inh)
Nn1c(-c2ccco2)n[nH]c1=S	BAZ2B block 50µM, G9a block 8.9µM, HP1b chromo inh inconclusive, JMJD2A Tudor 7.1µM
Cc1ccc2c(C)c(C(=O)Nc3ccc(S(=O)(=O)Nc4onc(C)c4C)cc3)oc2c1	CtBP-E1A inh inconclusive, BAZ2B block inconclusive, G9a block 71µM
CCCCOc1ccc(C2/C(=C(/O)c3ccc4c(c3)CC(C)O4)C(=O)C(=O)N2CCCN2CCOCC2)cc1OC (centres undefined)	G9a block 56µM, JMJD2A Tudor inconclusive
Cc1cc(-c2ccc(C(C)C)c(S(=O)(=O)NCc3ccco3)c2)on1	BAZ2B block 50µM, G9a block 79µM
NC(=O)c1c(NC(=O)c2ccco2)sc2c1CCC2	Six1-Eya2 blk inconclusive
Cc1cccc(C(=O)NC(=S)Nc2ccc(Cc3ccncc3)cc2)c1	BAZ2B block inconclusive, G9a block 32µM, JMJD2A Tudor inconclusive
CC(Sc1cn(CCNC(=O)c2ccccc2F)c2ccccc12)c1ccccc1 (centres undefined)	none (no result: Six1-Eya2 blk, CtBP-E1A inh)
